Data taken from PubChem BioAssay (NCI).
About 83,000 compounds went through this panel and 20% of them were active in at least one assay; those are over-represented in the sample as a whole.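 Interpretation: 100, growth as untreated; towards 0, rising growth inhibition; 0, no net growth; 0 to -100, cell death. Compounds scoring below 10 were considered active.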 A number with no mark means an inactive call. Calls of active or inactive are those of the source.

How the values were obtained:
Experiment in all cases: NCI-60 one-dose screen, 48 h (100 = growth as untreated, 0 = no growth, -100 = all killed)
Conditions in all cases: 10 µM unless noted
SK-MEL-2 melanoma = tested on: SK-MEL-2 melanoma
EKVX NSCLC = tested on: EKVX NSCLC
SN12C renal = tested on: SN12C renal
UO-31 renal = tested on: UO-31 renal
TK-10 renal = tested on: TK-10 renal
ACHN renal = tested on: ACHN renal
CAKI-1 renal = tested on: CAKI-1 renal
A498 renal = tested on: A498 renal
CCRF-CEM leukemia = tested on: CCRF-CEM leukemia
MOLT-4 leukemia = tested on: MOLT-4 leukemia
SR leukemia = tested on: SR leukemia
OVCAR-8 ovarian = tested on: OVCAR-8 ovarian
OVCAR-5 ovarian = tested on: OVCAR-5 ovarian
OVCAR-4 ovarian = tested on: OVCAR-4 ovarian
SK-OV-3 ovarian = tested on: SK-OV-3 ovarian
OVCAR-3 ovarian = tested on: OVCAR-3 ovarian
HS 578T breast = tested on: HS 578T breast
NCI/ADR-RES ovarian = tested on: NCI/ADR-RES ovarian
IGROV1 ovarian = tested on: IGROV1 ovarian

Structure (SMILES) | growth (SK-MEL-2 melanoma) | growth (EKVX NSCLC) | growth (SN12C renal) | growth (UO-31 renal) | growth (TK-10 renal) | growth (ACHN renal) | growth (CAKI-1 renal) | growth (A498 renal) | growth (CCRF-CEM leukemia) | growth (MOLT-4 leukemia) | growth (SR leukemia) | growth (OVCAR-8 ovarian) | growth (OVCAR-5 ovarian) | growth (OVCAR-4 ovarian) | growth (SK-OV-3 ovarian) | growth (OVCAR-3 ovarian) | growth (HS 578T breast) | growth (NCI/ADR-RES ovarian) | growth (IGROV1 ovarian)
COc1cccc(/C=C2\C=C(c3ccccc3)N(Cc3ccccc3)C2=O)c1 | 72.6% | 39.3% | 43.6% | 41.2% | 88.5% | 48% | 55.1% | 16% | 62.2% | 59.1% | 10.9% | 68% | 92.8% | 71.9% | 42% | 59.3% | 42% | 51.3% | 
Cc1nn(-c2ccccc2)c(-n2ccnc2)c1/C=N/Nc1nc(-c2ccc(Cl)c(Cl)c2)cs1 | 83.7% | 30.8% | 31.3% | 49.6% | 2.74% (active) | 39.9% | 24.9% | 43.5% | 26.1% | 32.3% | 41.2% | 20% | 71.8% | -22.1% (active) | 89.5% |  | 42% | -9.8% (active) | 60.9%
CCCCCCCNC(=O)CCCNc1ncnc2c1ncn2-c1cccc(C(C)O)c1 (stereo unspecified) | 105% | 76.4% | 91.4% | 83.6% | 97.5% | 89.6% | 90.2% | 123% | 18.4% | 78.2% | 84.2% | 91.1% | 88.2% | 84.8% | 104% | 87.1% | 97.4% | 95.8% | 
CCC(C)(c1cc(C(C)(C)C)c(O)c(C(C)(C)C)c1)c1cc(C(C)(C)C)c(O)c(C(C)(C)C)c1 | 96.2% | 107% | 101% | 92.2% | 97.3% | 101% | 94.2% | 101% | 98.9% | 100% | 90.4% | 102% | 94.5% | 103% | 100% | 109% | 97% |  | 
CS(=O)(=O)Nc1cc(-c2ccc3ncnc(Nc4cccc(Cl)c4F)c3c2)cnc1Cl | 28.4% | 44.7% | 37.4% | 28.8% | 34.8% | 66.5% | 19.8% | -32.5% (active) | 30.4% | 27.3% | 43.5% | 60.8% | 38.3% | 77.2% | 30.5% |  | -3.32% (active) | 86.9% | -8.72% (active)
O=c1c2cccc(F)c2sc2c(NCCCNCCO)nc3ccccc3c12 | 89.8% | 55.4% | 43.5% | 19% | 48.6% | 15.3% | 3.45% (active) | 40.9% | 22.7% | -6.18% (active) | -16.6% (active) | 32% | 61.8% | 34.9% | 56.2% |  | 37.8% | 31.5% | 24.2%
COc1ccc2c(c1)C(C)Cc1c(ncnc1-n1c(C)nc3ccccc31)N2C (stereo unspecified) | 33.9% | 43.4% | 35.8% | 37.3% | 57% | 51.4% | 25.2% | -9.67% (active) | 18.3% | 20.6% | 4.92% (active) | 38.8% | 78.3% | 58.6% | 31.5% | 5.47% (active) | 2.46% (active) | 5.75% (active) | 
Cc1c(C(=O)/C=C/Nc2c(Cl)cc(S(N)(=O)=O)cc2Cl)sc2nc3ccccc3n12 | 109% | 106% | 102% | 89.2% | 111% | 99% | 98.5% | 101% | 102% | 106% | 110% | 101% | 106% | 116% | 111% | 107% | 105% | 110% | 
COc1ccc(S(=O)(=O)n2c3ccccc3n3ncc(-c4nnc(C)o4)c23)cc1 | 67% | 31.7% | 38.3% | 44.8% | 76.1% | 45.7% | 32.1% | -8.11% (active) | 11.7% | 24.1% | 24.7% | 45% | 30.6% | 81.6% | 54.4% | 0.366% (active) | 27% | -25.1% (active) | 
Cc1ccc(C(CC(=O)O)c2c(C)[nH][nH]c2=O)cc1 (stereo unspecified) | 113% | 105% | 98.2% | 93% | 98.6% | 104% | 101% | 112% | 97.1% | 98.8% | 99% | 101% | 106% | 111% | 97.7% |  | 109% | 102% | 105%
CN1C(=O)CNC(=O)[C@H](NC(=O)c2nc3ccccc3cc2O)CSSC[C@H]1C(=O)NCCc1nc2ccccc2cc1O | -17.1% (active) | 73.9% | 69.2% | 56.5% | 67.9% | 78.6% | 105% | 131% | 23.5% | 0.111% (active) | -41.8% (active) | 92.2% | 129% | 90.7% | 117% | 19.5% | 92.3% | 105% | 
COc1ccc(C2NC(=O)C(C#N)c3c2sc2c(F)cccc32)c(OC)c1 (stereo unspecified) | 65.1% | 79.8% | 73.8% | 34% | 90.1% | 37.5% | 21.4% | 25.2% | 71.9% | 71.4% | 13.9% | 62.3% | 98.9% | 53.7% | 50.8% | 13.8% | 21.4% | 16.7% | 52.7%
CNC(=O)c1cc(-n2ccc3cc(NC(=O)c4ccc(N5CCOCC5)c(C(F)(F)F)c4)ccc32)ccn1 | 91.1% | 83.9% | 64.3% | 50.2% | 86.8% | 61.5% | 63.6% | 25.9% | 30.1% | 34.6% | 24.8% | 27.7% | 79.1% | 64.4% | 91.2% |  | 47.1% | 45.7% | 77.7%
CCN(CC)CCCNc1nc2ccccc2c2c(=O)c3cc(Cl)ccc3sc12 | 108% | 79.1% | 66.9% | 33.8% | 68.7% | 47.3% | 23% | 41.4% | 11.7% | 5.32% (active) | -15.7% (active) | 61.5% | 75.5% | 45.1% | 89.3% |  | 64.3% | 74.1% | 50.7%
Cc1ccc(-c2nc(N3CCN(CC(=O)Nc4ccc(Cl)cc4)CC3)c3ccccc3n2)cc1 | 103% | 85.4% | 90.4% | 64.1% | 104% | 98.3% | 85.2% | 51.4% | 88.9% | 62.1% | 79.1% | 92.3% | 93.9% | 96.2% | 94.3% |  | 92.6% | 84.5% | 96.3%
COc1ccc(/C=C(/C#N)n2nnc3cccc(F)c32)cc1 | -10.4% (active) | 36.8% | 28.9% | 26.2% | 46.5% | 31.5% | 22.8% | -7.93% (active) | 21.3% | 13.8% | 7.75% (active) | 10.7% | 19.7% | 29.9% | 29% |  | -16.4% (active) | -29.6% (active) | 34.4%
CCCCC[C@H](O)C/C=C1/C(=O)C=C[C@@H]1C/C=C\CCCC(=O)OC | 89.2% | 103% | 11.5% | 81.5% | 82.3% | 75.9% | 60.5% | 97.5% | 2.62% (active) | 20.2% | 0.159% (active) | 13.8% | 129% | 83.9% | 118% | 11.6% | 88% | 18.7% | 
